# Measurements taken from PMC5540273 (PLoS ONE, 2017).
# Values joined by “and” are separate entries in the source; they are usually repeats but may differ in a detail not shown here. Identical values can stand only once. Like-named read-outs stand apart in the source and are kept apart here.
# Columns and labels:
# [1] = test system: AAK1; conditions: concentration: 1 μM, replicates: in singlicate; n = 1
# [2] = test system: ABL1-nonphosphorylated; conditions: concentration: 1 μM, replicates: in singlicate, n = 1
# [3] = test system: ABL1-phosphorylated; conditions: concentration: 1 μM, replicates: in singlicate, n = 1
# [4] = test system: ABL2; conditions: concentration: 1 μM, replicates: in singlicate, n = 1
# [5] = test system: ACVR1B; conditions: concentration: 1 μM, replicates: in singlicate, n = 1
# [6] = test system: ACVR1; conditions: concentration: 1 μM, replicates: in singlicate, n = 1
# [7] = test system: TXK
# [8] = test system: TNNI3K
# [9] = test system: VRK2
# [10] = test system: T1, VPS34
# T1 construct: gene PIK3C3
# [11] = test system: T2, YSK4
# T2 construct: gene MAP3K19
# [12] = test system: T3, p38-alpha
# T3 construct: gene MAPK14
# [13] = test system: ULK2
# [14] = test system: TGFBR1
# [15] = test system: ZAK
# [16] = test system: WNK4
# [17] = test system: T4, p38-beta
# T4 construct: gene MAPK11
# [18] = test system: TRPM6
# [19] = test system: TGFBR2
# [20] = test system: TYK2(JH1domain-catalytic)
# 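For %Inh in this document: KINOMEscan kinase panel screen.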
# 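For Kd in this document: kd values determined as follow-up on hits from a single-replicate KINOMEscan panel screen.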
compound,measurement,setting,value
CC(C)(CN)c1nc(-c2ccc(Cl)c(O)c2)c(-c2ccncc2)[nH]1.O=C(O)C(F)(F)F [SB-477794],%Inh,[1],0%
same,%Inh,[2]; 1 µM,96.1% and 94.7%
same,%Inh,[3]; 1 µM,99.4% and 98.9%
same,%Inh,[4]; 1 µM,92.4% and 89%
same,%Inh,[5]; 1 µM,87% and 91.7%
same,%Inh,[6]; 1 µM,96.5% and 93.4%
NS(=O)(=O)CCc1cccc(Nc2nccc(-c3c(-c4cccc(NC(=O)c5c(F)cccc5F)c4)nn4ccccc34)n2)c1 [GSK336735],%Inh,[1],0%
same,%Inh,[2],95.3%
same,%Inh,[3],16%
same,%Inh,[4],78%
same,%Inh,[5],7%
same,%Inh,[6],0%
Cc1nnc(-c2ccc3occ(-c4ccc(C(C)O)cc4)c3c2)o1 (stereo not drawn),%Inh,[1],23%
same,%Inh,[2],64%
same,%Inh,[3],36%
same,%Inh,[4],8%
same,%Inh,[5],14%
same,%Inh,[6],15%
O=C(Nc1cccc(-c2nn3ncccc3c2-c2ccnc(Nc3cccc(C(F)(F)F)c3)n2)c1)c1c(F)cccc1F [GSK299495],%Inh,[1],2%
same,%Inh,[2],18%
same,%Inh,[3],9%
same,%Inh,[4],35%
same,%Inh,[5],0%
same,%Inh,[6],9%
CN(C1=C(c2ccccc2)C(=O)NC1=O)c1ccccc1 [SB-334860],Kd,[7],> 10000 nM
same,%Inh,[1],7%
same,%Inh,[2],0%
same,%Inh,[3],0%
same,%Inh,[4],0%
same,%Inh,[5],0%
same,%Inh,[6],1%
c1ccc(-c2cc(-c3c[nH]nc3-c3ccccn3)ccn2)cc1 [GW576604],Kd,[8],> 10000 nM
same,%Inh,[1],23%
same,%Inh,[2],0%
same,%Inh,[3],0%
same,%Inh,[4],0%
same,%Inh,[5],37%
same,%Inh,[6],0%
Cn1ccc2ncnc(Oc3ccc(NC(=O)Nc4ccncc4)c(Cl)c3)c21,%Inh,[1],0%
same,%Inh,[2],31%
same,%Inh,[3],3%
same,%Inh,[4],0%
same,%Inh,[5],23%
same,%Inh,[6],0%
CC(C)(C)n1cnc2c(N)ncnc21 [SKF-97359],Kd,[9],> 10000 nM
same,%Inh,[1],0%
same,%Inh,[2],37%
same,%Inh,[3],0%
same,%Inh,[4],1%
same,%Inh,[5],0%
same,%Inh,[6],0%
NS(=O)(=O)c1cccc(-c2ccc3ncc(N4CCOCC4)nc3c2)c1 [GSK1535721],Kd,[10],> 10000 nM
same,Kd,[11],3400 nM
same,%Inh,[1],26%
same,%Inh,[2],1%
same,%Inh,[3],0%
same,%Inh,[4],0%
same,%Inh,[5],0%
same,%Inh,[6],21%
CNc1ncnc2[nH]ncc12 [SKF-18355],%Inh,[1],0%
same,%Inh,[2],34%
same,%Inh,[3],11%
same,%Inh,[4],0%
same,%Inh,[5],4%
same,%Inh,[6],0%
Cc1cccc(-c2nc(-c3ccc(S(C)(=O)=O)cc3)sc2-c2ccncc2)c1,Kd,[12],540 nM
same,%Inh,[1],8%
same,%Inh,[2],0%
same,%Inh,[3],0%
same,%Inh,[4],29%
same,%Inh,[5],0%
same,%Inh,[6],0%
NS(=O)(=O)c1cccc(-c2ccc3nccc(-c4cccc(S(N)(=O)=O)c4)c3c2)c1 [GW867253],Kd,[13],> 10000 nM
same,%Inh,[1],27%
same,%Inh,[2],36%
same,%Inh,[3],15%
same,%Inh,[4],0%
same,%Inh,[5],0%
same,%Inh,[6],0%
O=C(c1ccc(-c2cc(-c3c[nH]nc3-c3ccccn3)ccn2)cc1)N1CCOCC1 [GW812171],Kd,[14],180 nM
same,%Inh,[1],0%
same,%Inh,[2],36%
same,%Inh,[3],29%
same,%Inh,[4],2%
same,%Inh,[5],76%
same,%Inh,[6],0%
COc1ccc(Nc2nccc(N3CCC(NC(=O)Nc4cc(C)ccc4C)C3)n2)cc1 (stereo not drawn) [GSK1379741],%Inh,[1],17%
same,%Inh,[2],0%
same,%Inh,[3],0%
same,%Inh,[4],14%
same,%Inh,[5],0%
same,%Inh,[6],0%
O=c1cc(N2CCOCC2)nc2n(Cc3cccc4ccccc34)ccn12 [GSK2333389],Kd,[10],60 nM
same,%Inh,[1],0%
same,%Inh,[2],0%
same,%Inh,[3],0%
same,%Inh,[4],17%
same,%Inh,[5],0%
same,%Inh,[6],0%
O=c1cc(N2CCOCC2)nc2n(Cc3cccc(F)c3)ccn12 [GSK2297430],Kd,[10],33 nM
same,%Inh,[1],5%
same,%Inh,[2],0%
same,%Inh,[3],0%
same,%Inh,[4],2%
same,%Inh,[5],0%
same,%Inh,[6],1%
CCc1nc(-c2cccc(C)c2)c(-c2ccnc(NCc3ccccc3)c2)s1,Kd,[12],150 nM
same,%Inh,[1],10%
same,%Inh,[2],35%
same,%Inh,[3],7%
same,%Inh,[4],21%
same,%Inh,[5],0%
same,%Inh,[6],0%
O=C(NCCNc1ccnc(Nc2ccc(F)cc2)n1)c1cc2ccccc2s1 [GSK1379874],Kd,[7],> 10000 nM
same,Kd,[15],> 10000 nM
same,%Inh,[1],0%
same,%Inh,[2],0%
same,%Inh,[3],0%
same,%Inh,[4],7%
same,%Inh,[5],0%
same,%Inh,[6],9%
N#Cc1c(N2CCOCC2)sc(-c2ccn[nH]2)c1-c1ccc(Cl)cc1,Kd,[10],58 nM
same,%Inh,[1],70%
same,%Inh,[2],42%
same,%Inh,[3],0%
same,%Inh,[4],9%
same,%Inh,[5],15%
same,%Inh,[6],0%
O=C1NC(=O)C(N2CCc3ccccc32)=C1c1cccc(Cl)c1 [SB-408010],Kd,[16],> 10000 nM
same,%Inh,[1],2%
same,%Inh,[2],33%
same,%Inh,[3],0%
same,%Inh,[4],10%
same,%Inh,[5],14%
same,%Inh,[6],0%
COCCNC(=O)c1ccc(-c2cc(C(=O)NC3CC3)cc(F)c2C)cc1 [GW868318],Kd,[12],7.3 nM
same,Kd,[17],88 nM
same,%Inh,[1],0%
same,%Inh,[2],43%
same,%Inh,[3],28%
same,%Inh,[4],12%
same,%Inh,[5],17%
same,%Inh,[6],7%
O=c1cc(N2CCOCC2)nc2n(Cc3cccc(Cl)c3Cl)c(C3CC3)nn12 [GSK2358994],Kd,[10],0.39 nM
same,%Inh,[1],14%
same,%Inh,[2],28%
same,%Inh,[3],20%
same,%Inh,[4],5%
same,%Inh,[5],0%
same,%Inh,[6],0%
O=C(Nc1n[nH]c2cc(-c3cccc(F)c3)ccc12)C1CC1 [SB-735464],Kd,[11],310 nM
same,%Inh,[1],26%
same,%Inh,[2],64%
same,%Inh,[3],43%
same,%Inh,[4],8%
same,%Inh,[5],10%
same,%Inh,[6],36%
CCn1cnc2c(N)ncnc21 [GW345098],Kd,[18],240 nM
same,%Inh,[1],0%
same,%Inh,[2],33%
same,%Inh,[3],35%
same,%Inh,[4],12%
same,%Inh,[5],0%
same,%Inh,[6],7%
Cc1ccc(C(=O)NCC(N)=O)cc1-n1c(C)cc(OCc2ccc(F)cc2F)c(Br)c1=O,Kd,[12],0.23 nM
same,Kd,[17],10 nM
same,%Inh,[1],0%
same,%Inh,[2],57%
same,%Inh,[3],33%
same,%Inh,[4],27%
same,%Inh,[5],11%
same,%Inh,[6],11%
Cl.Nc1ncnc2occ(-c3ccc(NC(=O)Nc4cc(C(F)(F)F)ccc4F)cc3)c12 [SB-707548],%Inh,[1],0%
same,%Inh,[2],99.1%
same,%Inh,[3],50%
same,%Inh,[4],81%
same,%Inh,[5],0%
same,%Inh,[6],1%
c1ccc(-c2n[nH]cc2-c2ccnc3ccccc23)nc1 [GW271431],Kd,[14],110 nM
same,%Inh,[1],16%
same,%Inh,[2],14%
same,%Inh,[3],1%
same,%Inh,[4],16%
same,%Inh,[5],79%
same,%Inh,[6],46%
N#Cc1ccc(-c2cc(-c3c[nH]nc3-c3ccccn3)ccn2)cc1 [GW693028],Kd,[14],150 nM
same,Kd,[19],580 nM
same,%Inh,[1],0%
same,%Inh,[2],7%
same,%Inh,[3],29%
same,%Inh,[4],10%
same,%Inh,[5],56%
same,%Inh,[6],59%
Cc1cn2c(=O)cc(N3CCOCC3)nc2n1Cc1cccc(Cl)c1Cl [GSK2334006],Kd,[10],2.2 nM
same,%Inh,[1],14%
same,%Inh,[2],73%
same,%Inh,[3],63%
same,%Inh,[4],41%
same,%Inh,[5],9%
same,%Inh,[6],18%
O=c1cc(N2CCOCC2)nc2n(Cc3cccc(C(F)(F)F)c3)ccn12 [GSK2297543],Kd,[10],130 nM
same,%Inh,[1],0%
same,%Inh,[2],0%
same,%Inh,[3],0%
same,%Inh,[4],3%
same,%Inh,[5],0%
same,%Inh,[6],5%
Cc1nnc(-c2ccc(C)c(-c3ccc(C(=O)Nc4ccc(NS(C)(=O)=O)cc4)cc3)c2)o1 [GW702865],Kd,[12],140 nM
same,%Inh,[1],0%
same,%Inh,[2],0%
same,%Inh,[3],0%
same,%Inh,[4],0%
same,%Inh,[5],0%
same,%Inh,[6],0%
Cc1ccc(NC(=O)c2ccnc(N3CCN(C)CC3)c2)cc1-c1ccc(C(=O)NCC2CC2)cc1 [GW775604],Kd,[20],> 10000 nM
same,Kd,[13],> 10000 nM
same,%Inh,[1],0%
same,%Inh,[2],45%
same,%Inh,[3],0%
same,%Inh,[4],0%
same,%Inh,[5],0%
same,%Inh,[6],0%
Cc1cccc(Cn2ccn3c(=O)cc(N4CCOCC4)nc23)c1 [GSK2297542],Kd,[10],75 nM
same,%Inh,[1],15%
same,%Inh,[2],7%
same,%Inh,[3],0%
same,%Inh,[4],13%
same,%Inh,[5],0%
same,%Inh,[6],0%
COc1ccc(Nc2nccc(N3CCC(NC(=O)Nc4cccc(C(C)=O)c4)C3)n2)cc1 (stereo not drawn) [GSK1379731],Kd,[9],> 10000 nM
same,%Inh,[1],0%
same,%Inh,[2],0%
same,%Inh,[3],0%
same,%Inh,[4],7%
same,%Inh,[5],0%
same,%Inh,[6],0%
CN(C(=O)c1ccc(-c2cc(-c3c[nH]nc3-c3ccccn3)ccn2)cc1)C1CCOCC1 [GW810083],Kd,[9],> 10000 nM
same,%Inh,[1],0%
same,%Inh,[2],57%
same,%Inh,[3],0%
same,%Inh,[4],0%
same,%Inh,[5],52%
same,%Inh,[6],0%
Fc1ccc(-c2ncn(CCCN3CCOCC3)c2-c2ccccn2)cc1 [SB-211742],%Inh,[1],0%
same,%Inh,[2],39%
same,%Inh,[3],12%
same,%Inh,[4],7%
same,%Inh,[5],1%
same,%Inh,[6],0%
CC(=O)Nc1ccc(COc2ccc(Nc3ccnc4cc(-c5ccccn5)ccc34)cc2)cc1.Cl [GW440148],%Inh,[1],13%
same,%Inh,[2],35%
same,%Inh,[3],19%
same,%Inh,[4],11%
same,%Inh,[5],0%
same,%Inh,[6],0%
COc1ccc(COc2cc(-n3cnc4ccccc43)sc2C(N)=O)cc1 [GSK1024304],%Inh,[1],29%
same,%Inh,[2],0%
same,%Inh,[3],0%
same,%Inh,[4],15%
same,%Inh,[5],0%
same,%Inh,[6],0%
CN1c2ccc(NCc3ccc(F)cc3)cc2-c2c(cnn2C)S1(=O)=O,%Inh,[1],0%
same,%Inh,[2],21%
same,%Inh,[3],9%
same,%Inh,[4],0%
same,%Inh,[5],0%
same,%Inh,[6],0%
